Experimental data from the OligoGym collection.

What follows are sequences tested against KRTAP10-10 (assay: pooled miR-30 sensor sort-seq; sequence = guide strand). Details: shRNA.
Also: reference of the scale not given here.

Sequence | sensor-assay potency score (higher = more potent)
TGCAGGAGCTGGTGTAGCCTGA | -0.876
TGGTAGCATGGGGTTGTGCAGG | -1.66
TAGCAGACGGACTTAGAGCAGA | -0.81
TTACAGACGGGCACGCAGCAGA | -0.719
AAGCACACAGGCTTGTTACAGA | -0.517
TTAGTTCTGCAGAACTTGGGTC | 0.494
TAGCATGGGGTTGTGCAGGAGC | -0.83
TAGACTGCTGGTAGCATGGGGT | -0.566
TTGTTACAGACGGGCACGCAGC | -1.52
TAGGCACGAAGCACACAGGCTT | 0.129
AAGACTCGGAGCAGGTAGGCAC | -0.677
TGGGCAGTCGACTACCCGCCAA | -1.3

These sequences were tested against KRTAP10-2 in the same assay as above. Details: shRNA.

Sequence | sensor-assay potency score (higher = more potent)
TACACAGCAGATGGACTTGCAG | -0.914
TTGGTGCAGGCGCTGGAGCAGA | -1.45
AGCAGGACTGCTGACACGGGGA | -1.24
TTGCAGCAGACGGACACACAGC | -1.17
TGGGCACGCAGCACACAGCTTT | -1.18
AACAGGTACACAGCAGATGGAC | -1.3
TAGACTGCTGGCAGCACGGAGA | -0.939
CAGCACACAGCTTTGCAGCAGA | -2.3
TGGCCTGAGGAAAAGCTGCAGG | -1.08
ACACAGCAGATGGACTTGCAGC | -1.45
AAGAGGATGACTCAGAGCAGGT | -1.29
AGCATGAAGAGGATGACTCAGA | -1.89

The sequences below were run against KRTAP13-1 in the same assay as above. Details: shRNA.

Sequence | sensor-assay potency score (higher = more potent)
TCCAACGCCATAGCCCAGGGAA | -1.31
ACATAGGATGTCTGGCAGCTGG | -1.73
TAGAATAAGAGGCTAATTCTTT | -0.634
TCCACATAGGATGTCTGGCAGC | -1.92
TAGCAAGAAGACTGGCAGCTCC | -0.434
TTGGTCTGTAGCAAGAAGACTG | -0.458
TAGACCTGGTTGCTGGGGTAGG | -1.13
TAACCCAGGGATCTGAAGCCAC | -0.898
TCTGTAGCAAGAAGACTGGCAG | 0.163
TAGGAAAAGCCACAGGAGGAGG | -1.49
TGGTCTGTAGCAAGAAGACTGG | -0.92

The sequences below were run against KRTAP13-2 in the same assay as above. Details: shRNA.

Sequence | sensor-assay potency score (higher = more potent)
TAAGTCGTCTTGCAAGGACTGC | -0.646
TCCAGATCCATAGCCGAGGGAA | -1.28
TAGGACGTCTGGCAGCTGGTGG | -1.01
TAGCGCAGGTAGTCACCACAGG | -0.777
